Data on 60 sequences can be found in the OligoGym collection.

Common to all, as to assay: pooled miR-30 sensor sort-seq; sequence = guide strand
Settings in all cases: shRNA

Assay [1] concerns the target WDR33.
Assay [2] has as its target VWA3A.
Assay [3] concerns the target WBSCR16.
The target of assay [4] is WDFY1.
Assay [5] addresses WFDC12.
The target of assay [6] is XAGE3.
In assay [7] the target is YARS.
Assay [8] deals with XKRX.
In assay [9] the target is YAP1.
Assay [10] concerns the target XKR5.
Further: reference of the scale not given here.

With TAAACTGTCCCTGTGGACCTGG, the sensor-assay potency score (higher = more potent) in assay [1] is -0.115. In [2], TTTAGGACAAGGCTGCAGCTTG returned a sensor-assay potency score (higher = more potent) of -0.774.

For the sequence TTCTTAACTTTTCCAAGCCAGG, in assay [3], the sensor-assay potency score (higher = more potent) was -1.27. In assay [1], TAGTATATTGTAATGTAGCCAT returned a sensor-assay potency score (higher = more potent) of -0.402. AATCTTTTGGTCCAGCTCCAGG displayed a sensor-assay potency score (higher = more potent) in assay [3] of -1.82. In [4], TAACAAGAATCACAAACCCGGA came in with a sensor-assay potency score (higher = more potent) of -0.759. Sequence TAGACTTCTCCTTTATCCGTCA came in with a sensor-assay potency score (higher = more potent) in assay [3] of -0.137.

TTTCACTACACATTAGCTGTTC: the sensor-assay potency score (higher = more potent) in assay [4] is 0.757. With TTAGCCTCGATTCTCTTCCTGA, the sensor-assay potency score (higher = more potent) in assay [3] was -0.0373. Consider TGAATGTTCTTCACTGTCCCGT, for which the sensor-assay potency score (higher = more potent) in assay [2] was -0.182. In the case of TTTTGGTCCAGCTCCAGGCGAT, in [3], the sensor-assay potency score (higher = more potent) was -1.09. In the case of TTGAGGGTTGTGATGACTGAAC, the sensor-assay potency score (higher = more potent) in assay [4] was -1.35. In the case of TTAGCTGAAGTGTCTTTGGTTT, the sensor-assay potency score (higher = more potent) in assay [2] is -0.499. The sequence TTGATCGCCTCCTTAAACCTTT returned a sensor-assay potency score (higher = more potent) in assay [4] of -0.0804.

Regarding TCATTTTCGACCACCTTTCTTC, in assay [3], the sensor-assay potency score (higher = more potent) is 0.23.

In assay [3], TTTCGTAACATCCGCAGTCTTA yielded a sensor-assay potency score (higher = more potent) of -0.626. Sequence TACATCTCTAACATATTGCAAA came in with a sensor-assay potency score (higher = more potent) in assay [1] of -1.19. Regarding TTCAGCTGGAGGTCGCAGCCGC, in assay [2], the sensor-assay potency score (higher = more potent) is -0.797. For TTATCCGTCAGGAACAGACTAT, the sensor-assay potency score (higher = more potent) in assay [3] is -0.761.

In assay [4], TTTCTTCTCTTCCTCATCCTGG gave a sensor-assay potency score (higher = more potent) of -0.185. Same read-out and setting: next, TAACTTGAGCGCTTGCTGCTGC: 0.171. On to TTCTGGGTTGAACTCCGTCAAG, for which, in assay [3], the sensor-assay potency score (higher = more potent) was -1.57. As to TATAAAACAAATTTAGTCCTTT, the sensor-assay potency score (higher = more potent) in assay [4] stood at 0.214. TTCTGCATCATTTTTCTTCTGG: the sensor-assay potency score (higher = more potent) in assay [2] is 0.433. Same read-out and setting: next, TCGAGCAGTACAACCACCCTTT: 0.012. As for TCTTTCACTACACATTAGCTGT, in [4], the sensor-assay potency score (higher = more potent) is -0.731. For TTGGTGTTTGTCTTTGTCCTTG, the sensor-assay potency score (higher = more potent) in [2] was -0.376. For the sequence TAGGATTATTCAACATTCCTAT, the sensor-assay potency score (higher = more potent) in [1] is -0.157. The sequence TTTAACACTGCACAGCCCGTGC returned a sensor-assay potency score (higher = more potent) in assay [3] of -0.959. In turn, TAAATTGTTGTGACTCACGGGA displayed a sensor-assay potency score (higher = more potent) in [2] of 0.0538.

In the case of TATTGTAGTGACCCAGACCTGT, the sensor-assay potency score (higher = more potent) in assay [3] is -0.394. Sequence TTGACCACTGTCTCTTTTCAGC yielded a sensor-assay potency score (higher = more potent) in assay [4] of -0.843. With TTCTCTGCTAACATCCATGTTC, in assay [4], the sensor-assay potency score (higher = more potent) is -0.775. Regarding AACTCCTTCCACAGCCACCAGG, in assay [5], the sensor-assay potency score (higher = more potent) was -1.44.

With TGATCTTCTTCTCTCTCCTGAC, in assay [6], the sensor-assay potency score (higher = more potent) was -1.05. Turning to TTCTCGAAGACTTTCTTCTTGG, the sensor-assay potency score (higher = more potent) in [7] was -0.635. In turn, TTCTCTACCAACCTCACACTAT came in with a sensor-assay potency score (higher = more potent) in assay [8] of -0.943. Regarding TTATCTTTGGCTAGATCTCTGT, the sensor-assay potency score (higher = more potent) in assay [8] was -0.472. Take TTTTAAATACTCTTCATCCAAA: in assay [7], the sensor-assay potency score (higher = more potent) was -1.12.

For the sequence TGTTGAACAAACTAAATGCTGT, the sensor-assay potency score (higher = more potent) in assay [9] turned out to be 0.164.

The sequence TTTGGTTGATAGTATCACCTGT returned a sensor-assay potency score (higher = more potent) in assay [9] of 0.841. In the case of TAGTCTACTACATTATGGGTGA, the sensor-assay potency score (higher = more potent) in [8] is -0.472. For TGTTGTTGTCTGATCGATGTGA, the sensor-assay potency score (higher = more potent) in assay [9] was found to be 0.751. In assay [7], TCGTAGGATCACAAACTCGGAC yielded a sensor-assay potency score (higher = more potent) of -0.717.

Turning to ATCTTCTCTACATACAGGCTGT, in assay [7], the sensor-assay potency score (higher = more potent) was -0.695. Turning to TTGATCTTAGACACATTTCCTG, in assay [10], the sensor-assay potency score (higher = more potent) amounted to 0.217. In assay [7], TTGAATAGCCAAGTGCAGGGAG yielded a sensor-assay potency score (higher = more potent) of 0.352.

TTGGTTGATAGTATCACCTGTA: in assay [9], the sensor-assay potency score (higher = more potent) is 0.588. With TCTAGTGTGTACTCTTTGCTGA, the sensor-assay potency score (higher = more potent) in assay [7] was found to be 0.0358. For the sequence ATCTTTTTCTGTATTAGCCTGA, the sensor-assay potency score (higher = more potent) in [9] amounted to 0.428.

Take TTAGTTATTACAAGCACACAGG: the sensor-assay potency score (higher = more potent) in [10] is -0.438.

TAGTCATCGTACTTGATCTGGA: in assay [8], the sensor-assay potency score (higher = more potent) was determined as 0.135. On to TGATCTTAGACACATTTCCTGT, for which, in assay [10], the sensor-assay potency score (higher = more potent) is -0.718.

On to TACATTAACAGCAGCAATGGAC, for which the sensor-assay potency score (higher = more potent) in assay [9] is -0.672. On to TAAGTTATTCTACTATTCCTTT, for which, in assay [10], the sensor-assay potency score (higher = more potent) is -0.571. Take TAAATGGAAAAGTAAATCGGGG: the sensor-assay potency score (higher = more potent) in assay [8] was -0.48.

Consider TTCTCATAGTAACTGACTCGGA, for which, in assay [7], the sensor-assay potency score (higher = more potent) was -0.794.

With TAGCACAACTCTACCCAGGGGA, the sensor-assay potency score (higher = more potent) in [8] was determined as 0.12. Sequence TTAGCCTGAAAACTGCAACTGG registered a sensor-assay potency score (higher = more potent) in assay [9] of -0.22. In assay [9], TTAAGAAGTATCTCTGACCAGA had a sensor-assay potency score (higher = more potent) of 0.035.
